# Results taken from PubChem BioAssay AID2012 (Sanford-Burnham Center for Chemical Genomics, 2009).
# Among all 290,000 compounds or so, about 2,700 (0.93%) were called active. No rule for the calls is given here. The sample as a whole holds a higher share of actives than the screen did.
# Target: Eukaryotic translation initiation factor 4H (Homo sapiens) (UniProt Q15056)
# Assay: eIF4H binding inhibition – biochemical, uHTS, fluorescence polarization, translation initiation inhibitor project, primary screen (AID 2012);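 also: calls also rest on retests at 20 µM and on dose response follow-up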
# Details: eIF4H fluorescence polarization binding assay, stronger effect = higher value
Compound,inhibition (at 35 µM),"inhibition (confirmation average, at 20 µM)"
CCOC(=O)CNC(=O)CSc1nc2cccnc2n1CC,5.8% (inactive),
O=C(/C=C/c1ccc2c(c1)OCO2)NCc1cn2cc(Cl)ccc2n1,-3.3% (active),76.4%
COc1ccc(NC2=CC(=S)NC(C)(C)C2)cc1,67.8% (active),62.7%
CCN1C(=O)/C(=c2\s/c(=C3\Sc4ccccc4N3C)c(=O)n2C)N(C)C1=S,-3% (inactive),
Cc1cc2occ(CC(=O)NNC(=O)c3ccccc3F)c2cc1C,-3% (inactive),
N/C(=N\OS(=O)(=O)c1cccc([N+](=O)[O-])c1)c1ccncc1,73.8% (active),88.7%
COc1ccc(CC(=O)N/N=C(\C)c2ccccn2)cc1,7.3% (inactive),
COc1cc2c(C(=O)N3CCN(C)CC3)c(CSc3ccccc3)n(C)c2cc1Br,1.1% (active),81.5%
Cc1cccc(C(=O)NC(=S)N(C)C2CCCCC2)c1,-8.7% (inactive),
COc1ccc(CCN(C)C(=O)C23CC4CC(CC(Cl)(C4)C2)C3)cc1OC,-16.6% (inactive),
Cc1cc(C(=O)COC(=O)CNC(=O)c2ccc(F)cc2)c(C)n1Cc1ccco1,86.4% (inactive),-10.3%
COc1ccc(-c2nc3n(c(=O)c2C#N)CCS3)c(OC)c1,5.3% (inactive),
Cc1cc(C)nc(S/C=C/C(=O)c2ccccc2)n1,-7.4% (inactive),
O=C(Nc1nnc(S(=O)(=O)N2CCCCCC2)s1)c1cccc(Br)c1,-8.4% (inactive),
COc1cccc(NC(=O)c2ccccc2N(Cc2ccccc2)S(C)(=O)=O)c1,-8.4% (inactive),
O=C(CCN1C(=O)[C@@H]2Cc3ccccc3CN2C1=O)NCCc1ccccc1,80.7% (active),
CC(NC(=O)Cn1cc(C(F)(F)F)cc(Cl)c1=O)c1ccccc1 (centres undefined),4.6% (inactive),
CC(C)OC(=O)c1ccc(COc2ccc3ccc(=O)oc3c2)o1,1.1% (inactive),
COc1cc(CC(=O)NCc2cccs2)cc(OC)c1OC,-15% (inactive),

Compound,inhibition (at 35 µM),"inhibition (confirmation average, at 20 µM)"
Cc1cc(=O)oc(C)c1C(=O)NCc1ccc(F)cc1,0.5% (inactive),
CC(Cc1cccs1)N(Cc1ccc(Cl)cc1)C(=O)c1ccncc1 (centres undefined),-2% (inactive),
N#CC1=C(N)N(c2ccc(F)cc2)C(=O)C1,50% (active),
Cc1ccc(NC(=S)Nc2ccc(F)cc2)cc1,-11.3% (inactive),
CCOc1ccc(C(=O)Nc2c3c(nn2-c2ccccc2)CS(=O)(=O)C3)cc1,-1.2% (inactive),
O=C(OCc1cc(Cl)ccc1OC(F)F)c1cccnc1,54.6% (active),83.8%
Cc1cc(NC(=O)CCC(=O)N(CC(=O)NC2CCCC2)c2ccc(F)cc2)no1,-1.3% (inactive),
CCOc1ccc(NC(=O)c2ccc(NC(=O)C3CCCO3)cc2)cc1 (centres undefined),-9.4% (inactive),
Cc1ccsc1-c1cc(C(=O)O)c2c(ccc3ccccc32)n1,30.1% (inactive),
COC(=O)c1cc(CNC(=O)CC(C)c2ccccc2)ccc1OC (centres undefined),-2% (inactive),
COc1ccc(OC)c(Nc2nc(-c3ccc(O)c(O)c3)cs2)c1,65.5% (active),
O=C(CN(C(=O)CCC(=O)Nc1nccs1)c1ccc(F)cc1)NCc1ccc2c(c1)OCO2,-1.4% (inactive),
Cc1c(Cl)cnc(NC(=O)COC(=O)c2ccc(S(=O)(=O)NCc3ccco3)cc2)c1Cl,58.6% (active),87.4%
O=C(N/N=C\C1CC=CCC1)c1ccc(Br)o1 (centres undefined),-1.2% (inactive),
CC1CN(C(=S)Nc2ccc(S(N)(=O)=O)cc2)CC(C)O1 (centres undefined),4.3% (inactive),
CN1/C(=C\C=C2\N=C(c3ccc(F)cc3)OC2=O)C(C)(C)c2ccccc21,128% (active),97%
Cc1ccc(NC(=O)c2cccnc2C(=O)Nc2ccc(C)cc2)cc1,4% (active),65.7%
COc1ccc(CN2CC(C(=O)NCCc3ccc(Cl)cc3)CC2=O)cc1 (centres undefined),-12.2% (inactive),
O=C1OC(/C=C/c2ccccc2)=NC/1=C/c1ccco1,76.9% (inactive),4.3%

Compound,inhibition (at 35 µM),"inhibition (confirmation average, at 20 µM)"
C=CCn1c(C23CC4CC(CC(C4)C2)C3)n[nH]c1=S,-9.9% (inactive),
CCOc1ccccc1NC(=O)CCc1nnc2ccc(NCc3ccco3)nn12,13.1% (inactive),
Cn1cccc1/C=N/NC(=O)CNc1cccc2ccccc12,-6.2% (inactive),
CCCCNC(=O)C1(O)c2ccccc2NC(=O)N1c1ccc(Cl)cc1 (centres undefined),-2.3% (inactive),
COc1cc(/C=N/O)ccc1OCc1ccc([N+](=O)[O-])cc1,0.1% (inactive),
Cc1ccn2c(c1)nc(=O)c1cc(S(=O)(=O)N3CCC(C)CC3)ccc12,-3.5% (inactive),
N#CC1=C(N)C(C#N)(C#N)[C@H](c2ccsc2)[C@H]2COCC=C12,113% (inactive),-3.8%
CN(C)S(=O)(=O)N1CCC(Oc2cccc(C(=O)NCCCC3CCCC3)c2)CC1,-18.3% (inactive),
O=C(CCc1ccccc1)NNC(=O)COc1ccc(Cl)cc1,0.4% (inactive),
Cc1cccc(NC(=O)CN2C(=O)c3ccccc3C2=O)c1C,9.4% (inactive),
O=C(Cc1ccccc1)n1nc(-c2ccccc2)nc1NCc1ccco1,-6.8% (inactive),
COc1ccccc1OCc1ccc(C(=O)NC(C)c2ccccc2)o1 (centres undefined),-6.4% (inactive),
COc1ccc(C23NCCN2C(=O)c2ccccc23)cc1 (centres undefined),-1.8% (inactive),
CN1/C(=C\C(=O)c2oc3ccccc3c2N)C(C)(C)c2ccccc21,-2.5% (inactive),
Cn1c(=O)[nH]c(=O)c2c1nc(N1CCN(C(c3ccccc3)c3ccccc3)CC1)n2CCO,0.3% (inactive),
Cn1c(=O)n(C)c2cc(C(=O)Nc3ccc4c(c3)OCO4)ccc21,-6.6% (inactive),
Oc1c(Cl)cc(Cl)c(Cl)c1Cc1c(O)c(Cl)cc(Cl)c1Cl,51% (active),96.3%
O=C(N/N=C/c1ccc(OCc2ccccc2)cc1)c1ccc(O)cc1,-5.8% (inactive),
CCC(C)(C)NC(=O)C(c1ccc(O)cc1)N(Cc1ccco1)C(=O)CCC(=O)Nc1ccccn1 (centres undefined),-7% (inactive),
